HTT aggregate: inhibitors of mutant huntingtin aggregate formation in PC12 cells; PC12 HttQ103-GFP aggregates, Acumen cytometry, 40 h; Potency, µM (series often up to 46.1 µM), for the others: top-dose activity change, negative = inhibition, most hits filed as inhibitors; hit rate 1.1% among 220,000; AID 1688; active = well fitted curve in the direction sought with a large enough effect; inconclusive = small, poorly fitted or top-dose-only effect, or another doubt; inactive = no such curve, though single readings can be large; an effect the other way counts as inactive or inconclusive; note: potency is the fitted concentration of half-maximal effect; % is set by controls: 0 for no effect and ±100 for the full control effect; nearly all actives have a fitted effect of over 60% in size
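Using laser scanning cytometry, GFP-positive aggregates were counted after lysis of PC12 cells induced with 100 nM tebufenozide to express HTT exon 1 Q103–GFP. Compounds were tested in titration.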
HPGD inh: inhibitors of human 15-hydroxyprostaglandin dehydrogenase (HPGD) | P15428 | purified HPGD, NADH fluorescence kinetic, PGE2 substrate | Potency, µM, for inactives: at the top dose activity change, negative = inhibition, hits mostly inhibitors | hit rate 4.3% among 150,000 | AID 894; note: potency is the fitted concentration of half-maximal effect; % is set by controls: 0 for no effect and ±100 for the full control effect
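NADH formation kinetics: reaction with 30 uM PGE2 and 1 mM NAD+ (final), 20 nM enzyme, Tris-HCl pH 8 with Tween 20, after 15 min compound preincubation at room temperature. Fluorescence change, last versus first of five reads.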
HTT ATP protect: cytoprotection in Huntington HTT-Q103 PC12 cell model; Potency, µM (series often up to 56.4 µM), for inactives: cytoprotection (ATP increase), usual class: activators; hit rate 0.14% among 230,000; PC12 HTT-Q103 induced, cytoprotection, ATP luminescence, 40 h; active = well fitted curve in the direction sought with a large enough effect; inconclusive = small, poorly fitted or top-dose-only effect, or another doubt; inactive = no such curve, though single readings can be large; an effect the other way counts as inactive or inconclusive; note: potency is the fitted concentration of half-maximal effect; % of control where 0% means no effect; nearly all actives have a fitted effect of over 45% in size
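Huntington model: PC12 line, ecdysone-inducible HTTQ103 exon1–GFP, tebufenozide 100 nM. Test articles in a dose series. Endpoint luminescence from cellular ATP.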
CBFb RUNX1 block: inhibitors of human CBF-beta and RUNX1 interaction; AlphaScreen CBFb-His/RUNX1-biotin binding, biochemical; Potency, µM (series often up to 59.8 µM), without a hit: at the highest dose activity, negative = inhibition, actives largely listed as inhibitors; 230,000 tested, under 10 active; AID 1477; active = well fitted curve in the direction sought with a large enough effect; inconclusive = small, poorly fitted or top-dose-only effect, or another doubt; inactive = no such curve, though single readings can be large; an effect the other way counts as inactive or inconclusive; note: % of control where 0% means no effect
Target sequence (Q01196 whole entry, looked up): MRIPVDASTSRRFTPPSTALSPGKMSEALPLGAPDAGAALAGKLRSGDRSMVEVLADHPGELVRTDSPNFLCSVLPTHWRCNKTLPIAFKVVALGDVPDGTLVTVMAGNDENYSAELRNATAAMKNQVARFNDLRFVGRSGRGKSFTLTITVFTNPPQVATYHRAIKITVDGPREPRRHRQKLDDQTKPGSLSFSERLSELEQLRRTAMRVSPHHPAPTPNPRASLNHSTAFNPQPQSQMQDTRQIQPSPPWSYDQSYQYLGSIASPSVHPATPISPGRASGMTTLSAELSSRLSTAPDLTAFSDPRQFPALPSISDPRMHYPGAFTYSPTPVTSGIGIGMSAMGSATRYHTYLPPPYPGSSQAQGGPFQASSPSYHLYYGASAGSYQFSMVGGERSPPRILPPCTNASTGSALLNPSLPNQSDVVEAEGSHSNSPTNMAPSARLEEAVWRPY
Target sequence (Q13951 whole entry, looked up): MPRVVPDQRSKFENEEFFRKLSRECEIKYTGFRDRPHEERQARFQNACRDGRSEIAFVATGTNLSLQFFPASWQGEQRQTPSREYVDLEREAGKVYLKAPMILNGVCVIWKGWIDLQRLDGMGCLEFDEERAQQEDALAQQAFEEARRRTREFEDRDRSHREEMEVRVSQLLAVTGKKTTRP
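Interaction loss through any mechanism counts as activity. Pre-formed complex of His-CBF-beta and biotin-RUNX1 (30 nM apiece) is incubated with compound 15 min, then with 50 ng nickel and 50 ng streptavidin beads for 90 min before AlphaScreen detection.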
ALDH1A1 block: ALDH1A1 (human) enzyme inhibition; Purified ALDH1A1, NADH fluorescence, propionaldehyde substrate; Potency, µM (top dose mostly 75.3 µM), for inactives: top-dose activity, negative = inhibition, actives largely listed as inhibitors; hit rate 7.3% among 220,000; AID 1030;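 note: potency is the fitted concentration of half-maximal effect; plate controls were no enzyme wells and a reference inhibitor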
JMJD2E inh: inhibitors of human JMJD2E histone demethylase | JMJD2E catalytic domain, FDH-coupled NADH fluorescence (FDH is formaldehyde dehydrogenase) | Potency, µM (titrated, usually from 57.1 µM), without a hit: top-dose activity change, negative = inhibition, usual class: inhibitors | hit rate 1.6% among 230,000 | AID 2147;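 note: potency is the fitted concentration of half-maximal effect; 0% = wells with enzyme and -100% = buffer wells without enzyme; nearly all actives have a fitted effect of over 50% in size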
The depositor's hits bear a star; ? = inconclusive; . = no result given; [ ] = remark or other dose. Rows were chosen to be rich in hits. Some 9.8% of all compounds tested hit in one or more screens of this group. Unless noted, calls come from the whole dose curve; as a rule, active = well fitted inhibition curve with a large enough effect (not every such curve was filed as active); inconclusive = small, poorly fitted or top-dose-only effect, or another doubt; inactive = no such curve, though single readings can be large or run the other way.

SMILES	HTT aggregate	HPGD inh	HTT ATP protect	CBFb RUNX1 block	ALDH1A1 block	JMJD2E inh
COc1ccc(NC(=O)Nc2ccccc2F)cc1Cl	-9%[9.22 µM]	.	-32%	15%	8%	5%
O=C(COC(=O)c1cccc(C(F)(F)F)c1)NCc1ccc(Cl)cc1	14%	14µM*	20%[10 µM]	13%	17%	1%
CSc1nc2ccc(NS(=O)(=O)c3ccc([N+](=O)[O-])cc3)cc2s1	-15%[9.22 µM]	.	4%[10 µM]	-16%	5%	0%
CCN(CC)S(=O)(=O)c1ccc(N2CCCC2)c(NS(=O)(=O)c2ccc([N+](=O)[O-])cc2)c1	?	.	13%[10 µM]	-1%	2µM*	-2%
Cc1cc(N2CCCC2)ccc1/C=C1/C(=O)N(C)C(=S)N1C	18%[9.22 µM]	.	-28%	?	?	-11%
O=C1OC(c2ccccc2)=NC12CC2c1ccc(Cl)cc1 (stereo unspecified)	12%	28µM*	.	1%	28µM*	5%
CCNc1ccc(N=Nc2c(C)n(C)n(-c3ccccc3)c2=O)cc1	3%	.	-9%[10 µM]	14%	?	-1%
O=C(c1cnn2c(C(F)(F)F)cc(-c3ccc4c(c3)OCO4)nc12)N1CCCCC1	-11%	2.8µM*	-13%[10 µM]	2%	2%	-5%
COc1ccccc1CNC(=O)C1CCN(S(=O)(=O)N2CCCCC2)CC1	-5%	-8%	-10%[0.074 µM]	11%	?	0%
C[C@@H](C(=O)N[C@@H](Cc1ccccc1)C(=O)O)n1nnc2ccccc2c1=O	5%[9.22 µM]	.	-2%[10 µM]	6%	.	2%
O=C(Cc1c(F)cccc1Cl)NCC1CCCO1 (stereo unspecified)	6%	-7%	-5%	2%	3%	2%
O=C(CN1CCCN(S(=O)(=O)c2ccc(Br)cc2)CC1)Nc1ccc2c(c1)OCO2	11%	-8%	25%[1.9 µM]	-3%	11µM*	5%
CCCn1c(CN2CCN(C(=O)c3ccco3)CC2)nc2c1c(=O)n(C)c(=O)n2C	-22%	-6%	10%[10 µM]	9%	-7%	0%
O=c1[nH]n2c(=O)c3c([nH]c2c1N=Nc1cccc(Cl)c1)CCCC3	?	16µM*	-8%[1.9 µM]	7%	-2%	1%
CN(CC(=O)Nc1ccc(OC(F)(F)F)cc1)C1CCCCC1	1%	.	-26%	-5%	-15%	-25%
O=[N+]([O-])c1cccc(/C=N/Nc2ccccn2)c1	2%	.	.	3%	5%	2%
CC[C@]1(O)C[C@H]2CN(CCc3c([nH]c4ccccc34)[C@@](C(=O)OC)(c3cc4c(cc3OC)N(C=O)[C@H]3[C@@](O)(C(=O)OC)[C@H](OC(C)=O)[C@]5(CC)C=CCN6CC[C@]43[C@@H]65)C2)C1	?	.	-321%	.	.	.
O=C(CSc1nc2ccccc2s1)N1CCCCC1	-9%	2.8µM*	-22%	8%	4.5µM*	-2%
O=C(CC1C(=O)CCCC1=O)c1ccccc1	-2%	.	-3%	6%	8.9µM*	-27%
CC(C)(C)c1csc(Sc2ccc([N+](=O)[O-])cn2)n1	24%[9.22 µM]	.	8%[10 µM]	-7%	.	-11%
CCN1C(=O)c2cccc3c(S(=O)(=O)Nc4nc(C)cs4)ccc1c23	17%	-21%	-27%[0.074 µM]	-1%	3.5µM*	-2%
Cc1nn(CC(O)c2ccccc2)c(C)c1Br (stereo unspecified)	-16%[9.22 µM]	-3%	-4%	2%	18µM*	7%
c1ccc(N2OCC3Cn4c(nc5ccccc54)C32)cc1 (stereo unspecified)	-13%[9.22 µM]	.	-11%[10 µM]	-5%	.	?
O=S(=O)(CCN(CCS(=O)(=O)C(F)(F)F)CC1CCCO1)C(F)(F)F (stereo unspecified)	16%	-13%	-37%	-4%	7.1µM*	-2%
CC(C)c1ccc(NC(=O)C(c2ccccc2)N(C)C(=O)c2cnccn2)cc1 (stereo unspecified)	5%	.	-56%	-4%	10µM*	-3%
SMILES	HTT aggregate	HPGD inh	HTT ATP protect	CBFb RUNX1 block	ALDH1A1 block	JMJD2E inh
Cc1cc(C)cc(C(=O)NC(=S)Nc2ccc(Cc3ccncc3)cc2)c1	-9%	-6%	-5%[10 µM]	-5%	?	3%
COc1ccccc1CNC(=O)CSc1ccc(Br)cc1	-11%	28µM*	-6%[10 µM]	-12%	-19%	3%
O=C(C1CCCN(S(=O)(=O)c2ccc(F)cc2)C1)N(Cc1cccs1)C1CC1 (stereo unspecified)	?	-3%	-4%[10 µM]	4%	18µM*	5%
COc1ccc(/C=C/c2cc(-c3ccc(C)cc3)o[n+]2C)cc1	4.5µM*	?	-69%	7%	?	?
C/C(=C\C[Si](C)(C)C)CCC=O	.	?	27%	-3%	2%	6%
Cc1cc(C(=O)N2CCN(C(c3ccccc3)c3ccccc3)CC2)no1	-2%	4%	-4%[10 µM]	5%	8%	2%
CCCNC(=O)c1onc(CSc2ccncc2)c1C(=O)NCCC	6%[9.22 µM]	.	-1%[10 µM]	8%	.	22%
O=C(CSc1cc(Cl)ccc1Cl)NCC1CCCO1 (stereo unspecified)	11%	6.3µM*	-11%[10 µM]	6%	5%	4%
COc1ccc(-c2coc3cc(O)ccc3c2=O)c(O)c1O	.	7.1µM*	-29%	.	8.9µM*	11µM*
COc1cc(C(=O)Nc2ccc(S(=O)(=O)Nc3cc(C)nc(C)n3)cc2)cc(OC)c1OC	2%	.	?	2%	?	4%
CC[N+]1(CC)CC2CCC(C)(C1)C2(C)C (stereo unspecified)	-20%	.	-16%	-3%	6%	8%
O=C(c1ccc(CSc2nc3ccncc3[nH]2)cc1)N1CCCCCC1	-1%[9.22 µM]	.	-78%[10 µM]	1%	.	9%
CN(C)C=Nc1ncc2c3ccccc3n(CCN(C)C)c2c1C#N	2.8µM*	?	-28%[0.074 µM]	3%	?	?
COc1ccccc1-c1cncnc1NCCc1cnc[nH]1	.	-16%	?	.	10%	8%
Cc1ccc(C#CC[N+]2(CC#Cc3ccc(C)cc3)CCCCC2)cc1	11µM*	-6%	-17%[10 µM]	0%	4%	0%
CCCOc1ccc(/C=C2\SC(=S)N(CC3CCCO3)C2=O)cc1 (stereo unspecified)	-11%	-7%	9%[0.074 µM]	-2%	6.3µM*	12%
CCCCn1c(=O)c(-c2ccccc2)c(O)c2ccccc21	15%	-9%	-4%	7%	?	-18%
COc1ccc(NCC(=O)Nc2ccc(Br)cc2F)c(OC)c1	-14%[9.22 µM]	.	-15%[10 µM]	-6%	1.6µM*	-18%
CCn1nnnc1SCC(=O)N1CCCc2ccccc21	2%	-10%	-5%[10 µM]	-6%	3.5µM*	6%
COc1cc(O)c2c(=O)c(O)c(-c3ccc(O)c(O)c3)oc2c1	.	-19%	.	-16%	-2%	22µM*
Cc1[nH]nc2c1C(c1ccccc1F)CC(=O)N2 (stereo unspecified)	-29%	-18%	-31%	-1%	22µM*	0%
CCOC(=O)c1c(NC(=O)CSc2nnc(CNC(=O)c3ccco3)n2C)sc2c1CCC2	2%	-8%	-13%[0.074 µM]	-5%	?	-4%
